We go through 33 compounds from ChEMBL document CHEMBL4513146, “CO-ADD screening of Karazin Kharkiv National University (Ukraine) compounds”.

Entries with a potency or affinity are not part of this list.

In one test the test system is Staphylococcus aureus. The conditions noted are these: Concentration 32 ug.mL-1;; ASSAY_TEST Inhibition of Bacterial Growth; detection method Absorption (OD600); MEDIA CAMHB; plate type 384well; NBS; CORNING #3640; time 18 hr.
Another test deals with Escherichia coli. The settings on record: Concentration 32 ug.mL-1;; ASSAY_TEST Inhibition of Bacterial Growth; detection method Absorption (OD600); MEDIA CAMHB; plate type 384well; NBS; CORNING #3640; time 18 hr.

What is called Inhibition is the drop in the measured response relative to a control, in per cent.

In the case of `COC(=O)c1cccc(NC(=O)Cn2nc3c(Sc4ccc(C)cc4C)nccn3c2=O)c1`, the Inhibition is 10.39% in the test with Staphylococcus aureus and -5.72% with Escherichia coli.
In the case of `O=C(Cn1nc2c(N3CCOCC3)nccn2c1=O)NCc1cc(F)cc(F)c1`, the Inhibition in the test on Staphylococcus aureus is reported as 7.03%; in the test with Escherichia coli, -4.76%.
`COC(=O)c1ccc(NC(=O)Cn2nc3c(N4CCOCC4)nccn3c2=O)cc1`: the Inhibition in the test on Staphylococcus aureus came to 12.61%; with Escherichia coli it was 0.79%.
`Cc1cc(C)cc(N(Cc2cc(C)ccc2C)S(=O)(=O)c2cccn3c(C)nnc23)c1`: the Inhibition in the test with Staphylococcus aureus is on record as 6.88%; with Escherichia coli, -2.32%.
Turning to `CCOC(=O)c1ccc(NC(=O)Cn2nc3ccc(SC(C)(C)C)nn3c2=O)cc1`, the Inhibition in the test with Staphylococcus aureus is on record as -4.89%; in the test on Escherichia coli, -11.53%.
As for `O=C(Cn1nc2c(Oc3ccccc3)nccn2c1=O)Nc1ccccc1F`, the Inhibition is reported as 6.14% with Staphylococcus aureus and -2.38% in the test with Escherichia coli.
Turning to `Cc1ccc(Cn2nc3c(=O)n(-c4ccc(C)c(C)c4)ccn3c2=O)cc1`, the Inhibition in the test on Staphylococcus aureus is 14.06%; in the test on Escherichia coli, -0.87%.
On the same counts, the results for `CSc1cccc(NC(=O)Cn2nc3ccc(-c4ccccc4)nn3c2=O)c1` are -12.73% and -15.49%.
With `CCN(CCCNC(=O)CCc1nnc2ccc(-c3ccccc3)nn12)c1ccccc1`, the figures for the Inhibition in the test on Staphylococcus aureus and in the test with Escherichia coli were 5.66% and 4.87%, respectively.
Consider `Cc1cc2nn(CC(=O)Nc3cc(F)cc(F)c3)c(=O)n2c(Nc2ccc(F)c(C)c2)n1`, for which the Inhibition in the test on Staphylococcus aureus is given as 7.29%; in the test on Escherichia coli, -2.56%.
On the same counts, the results for `COc1ccc(NC(=O)CSc2nnc3c(=O)n(-c4ccccc4)ccn23)cc1` are -4.77% and -6.17%.
For the compound `Cc1cccc(NC(=O)Cn2nc3c(SCc4ccccc4)nccn3c2=O)c1C`, the Inhibition is reported as -0.26% with Staphylococcus aureus and -6.74% in the test on Escherichia coli.
Taken in the same sequence, the figures for `COc1cc(NC(=O)Cn2nc3n(CCc4ccccc4)c(=O)c4ccccc4n3c2=O)cc(OC)c1` were 8.09% and -2.27%.
For `Cc1cccc(Sc2nccn3c(=O)n(CC(=O)N4CCN(c5ccc(F)cc5)CC4)nc23)c1`, the Inhibition in the test with Staphylococcus aureus is recorded as -10.95%; in the test on Escherichia coli, -6.75%.
Regarding `CCOc1ccc(-n2ccn3c(SCC(=O)Nc4ccc(Cl)cc4)nnc3c2=O)cc1`, the results for the Inhibition with Staphylococcus aureus and in the test with Escherichia coli were 4.06% and -5.21%, respectively.
On to `COc1ccccc1-n1ccn2c(SCc3ccccc3F)nnc2c1=O`, for which the Inhibition in the test on Staphylococcus aureus is 11.33%; in the test on Escherichia coli, -2.76%.
Taken in the same sequence, the figures for `CCc1ccccc1Sc1nccn2c(=O)n(CC(=O)NCc3ccc(OC)cc3)nc12` were -5.48% and -1.47%.
With `CCCc1nnc2c(=O)n(CC(=O)Nc3ccc(C(C)=O)cc3)c3ccccc3n12`, the results for the Inhibition with Staphylococcus aureus and with Escherichia coli were 1.62% and 1.52%, respectively.
Take `CCc1nnc2c(S(=O)(=O)N(Cc3ccccc3C)c3ccc(Cl)cc3)cccn12`: the figures for the Inhibition in the test on Staphylococcus aureus and in the test with Escherichia coli were -22.93% and -4.88%, respectively.
`COc1cccc(CN(c2cc(C)cc(C)c2)S(=O)(=O)c2cccn3c(C)nnc23)c1`: the figures for the Inhibition in the test with Staphylococcus aureus and with Escherichia coli were -0.14% and -8.8%, respectively.
Take `Cc1cc(C)c(NC(=O)Cn2nc3c4c5c(sc4ncn3c2=O)CCCC5)c(C)c1`: the results for the Inhibition in the test with Staphylococcus aureus and with Escherichia coli were 8.81% and -5.83%, respectively.
For `O=C(Cn1nc2c3cc(F)ccc3ncn2c1=O)Nc1ccc2c(c1)OCO2`, the figures for the Inhibition in the test with Staphylococcus aureus and in the test with Escherichia coli were 5.65% and -3%, respectively.
For `CC(C)c1nnc2c(SCC(=O)Nc3ccccc3C(F)(F)F)nc3ccccc3n12`, the Inhibition in the test on Staphylococcus aureus was 6.66%; in the test on Escherichia coli, -3.21%.
For the compound `Cc1cccc(C)c1NC(=O)CSc1nnc2ccc(C(=O)Nc3cccc(F)c3)cn12`, the Inhibition is on record as 12.1% in the test with Staphylococcus aureus and 2.91% in the test with Escherichia coli.
On the same counts, the results for `CCCN(C)c1nccn2c(=O)n(CC(=O)Nc3cccc(SC)c3)nc12` are 12.22% and -2.46%.
As to `COc1ccc(-c2cc3c4nn(CC(=O)Nc5ccccc5OC)c(=O)n4ccn3n2)cc1`, the figures for the Inhibition in the test with Staphylococcus aureus and in the test with Escherichia coli were 2.83% and -1.9%, respectively.
Turning to `COc1cccc(Oc2nccn3c(=O)n(CC(=O)NCc4ccccc4Cl)nc23)c1`, the Inhibition is on record as 11.84% in the test on Staphylococcus aureus and 2.87% in the test with Escherichia coli.
For `CCc1ccccc1NC(=O)Cn1c(=O)c2nnc(C(C)C)n2c2ccccc21`, the Inhibition with Staphylococcus aureus came out at 5.45%; in the test with Escherichia coli it was 0.46%.
Consider `COc1ccc(NC(=O)Cn2nc3c(Sc4cccc(F)c4)nccn3c2=O)cc1Cl`, for which the Inhibition in the test with Staphylococcus aureus is listed as 6.9%; with Escherichia coli it was -7.48%.
On the same counts, the results for `COc1ccc(NC(=O)c2ccc3nn(CC(=O)Nc4ccc(C(C)=O)cc4)c(=O)n3c2)cc1` are 15.44% and -1.93%.
With `C=Cc1ccc(CSc2nnc3c(=O)n(-c4ccc(Br)cc4)ccn23)cc1`, the Inhibition in the test on Staphylococcus aureus is 2.47%; in the test with Escherichia coli, -8.25%.
`Cc1ccc(-c2ccc3nn(CC(=O)N4CCN(c5ccccc5F)CC4)c(=O)n3n2)cc1C`: the Inhibition is recorded as 3.55% in the test with Staphylococcus aureus and -1.18% in the test with Escherichia coli.
`COc1ccc(-c2nc(CSc3nc4ccccc4n4c(C(C)C)nnc34)c(C)o2)cc1`: the Inhibition in the test with Staphylococcus aureus was -9.17%; in the test on Escherichia coli, -2.62%.
